Results filed as inconclusive are left out. Activity calls are given as the source filed them. The calls were made as follows, unless noted: active = hit-call score of the fitted dose curve at least 0.9, where 1 is the maximum; inactive = score below 0.9.
Key:
[1] = VALA_MIGHUV2_WoundArea: VALA Sciences human Umbilical Vein Endothelial Cell Migration (MIGHUV) Assay, Area of Scratch Wound after Recovery (AID 2284316; active = hit-call score of the fitted dose curve at least 0.9, where 1 is the maximum)
Outline: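 Wound-area endpoint read by fluorescence imaging of Hoechst-stained nuclei after a 24 h recovery period following scratch of HUVEC monolayers (9000 cells/well). Chemicals dosed within 30 min post-scratch, triplicate 6-point series, 0.1% DMSO vehicle; Cytochalasin D positive control.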

[2] = VALA_MIGHUV1_ScratchOnly_WoundArea: VALA Sciences human Umbilical Vein Endothelial Cell Migration (MIGHUV) Assay, Area of Scratch Wound Inhibited Recovery (AID 2284336; active = hit-call score of the fitted dose curve at least 0.9, where 1 is the maximum)
Outline: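 Wound area remaining after 24 h recovery imaged by Hoechst nuclear fluorescence in scratched HUVEC cultures, chemicals added within 30 min of scratching across a 6-point series. Gain of signal fitted against 0.1% DMSO; cytochalasin D positive control.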

[3] = system: Brachyury (BRA) Protein Expression, Deisenroth Lab, TBXT (gene 6862); test: CCTE_Deisenroth_DEVTOX-GLR_legacy_Bra: (Legacy) CCTE's DevTox GLR-Endo Assay Evaluation of Brachyury (BRA) Protein Expression, Deisenroth Lab (AID 2284329)
Outline: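 Readout: percent Bra+ cells by high-content fluorescence imaging, Bra+ meaning mean intensity 5x BMAD over pluripotent control median. RUES2-GLR cells dosed twice over 48 h differentiation; DMSO-control median subtracted before concentration-response fitting.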

[4] = CCTE_Deisenroth_DEVTOX-GLR_legacy_CellCount: (Legacy) Viability Assessment in CCTE's DevTox GLR-Endo Assay, Deisenroth Lab (AID 2284331); conditions: actives raise or lower the signal
Outline: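 RUES2-GLR human pluripotent cells were seeded 24 h, then differentiated 48 h with two compound doses at 24 h intervals (10-point, 1 nM - 200 uM). Fixed nuclei were imaged and counted; bidirectional fitting versus 0.2% DMSO.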

Structure (SMILES)	outcome [1]	outcome [2]	AC50 [3]	AC50 [4]
Nc1ncn[nH]1	inactive	inactive	–	–
NC(=O)c1ccc(N)nc1	–	–	24.1 µM (active)	30.6 µM (active)

Source: PubChem BioAssay (EPA / NIEHS)
